Chronic BCR inh = inhibitors of chronic active B-cell receptor signaling. ABC-DLBCL IkBa-CBG/CBR reporter, luminescence ratio, 4 h. Potency, µM (titrated, usually from 46.1 µM), for inactives: at the highest dose activity change, negative = inhibition, most hits filed as inhibitors. actives 0.05% (n = 340,000); active = well fitted inhibition curve with a large enough effect in the signal ratio, with a control signal flat, not every such curve was filed as active; inconclusive = small, poorly fitted or top-dose-only effect, or effect the other way, or a change in a side signal; the % refers to the signal ratio;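 also: plate controls were basal doxycycline-induced cells for no effect and cells given 10 µM MG132 for full effect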
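Compounds up to 46 uM were incubated four hours with TMD8 cells whose green CBG68 luciferase is fused to IkappaBalpha; red CBR luminescence normalised the signal, and concentration-effect curves were fitted to fusion, red and ratio data.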
a7 integrin act = activators of alpha7 integrin expression for muscular dystrophy | actives 0.064% (n = 350,000) | Potency, µM (top dose mostly 38.3 µM), without a hit: at the highest dose activation, usual class: activators | alpha7betagal myoblasts, beta-gal FDG fluorescence, 48 h | AID 624291;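 also: 100% = response of the positive control SU9516; nearly all actives have a fitted effect of over 60% in size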
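Alpha7betagal+/- myoblasts (passage 13) were plated 16-24 hr, then exposed to compounds (1:260 dilution of DMSO stock) for 48 hours at 37C. After MPER lysis, β-galactosidase reporter activity was read as FDG fluorescence (ex 480/em 540) after 30 minutes.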
Gal4-VP16 FLuc = Gal4-VP16 reporter inhibition counter-screen; Drosophila S2 Gal4-VP16 UAS-luciferase, luminescence, 20 h; actives 3.5% (n = 310,000); Potency, µM (highest dose often 53.6 µM), without a hit: at the highest dose activity, negative = inhibition, usual class: inhibitors; AID 2546;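 also: Gal4-VP16 expression switched on by copper sulfate through the metallothionein promoter; % is scaled to controls: 0 for no effect and ±100 for the full control effect; nearly all actives have a fitted effect of over 50% in size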
uPA generation = cell surface uPA generation inhibition | cell surface uPA generation assay, qHTS | Potency, µM (titrated, usually from 38.3 µM), for the others: top-dose activity change, negative = inhibition, usual class: inhibitors | actives 0.31% (n = 330,000); active = well fitted inhibition curve with a large enough effect; inconclusive = small, poorly fitted or top-dose-only effect; inactive = no such curve, though single readings can be large or run the other way; tested in mouse RAW 264.7 cells; also: % is scaled to controls: 0 for no effect and ±100 for the full control effect; nearly all actives have a fitted effect of over 55% in size
RORg inh = inhibitors of mouse ROR gamma transcriptional activity; P51450; actives 5.4% (n = 310,000); Drosophila S2 Gal4-RORgamma UAS-luciferase reporter, 20 h; Potency, µM (highest dose often 53.6 µM), for inactives: top-dose activity change, negative = inhibition, hits mostly inhibitors; also: % is scaled to controls: 0 for no effect and ±100 for the full control effect; nearly all actives have a fitted effect of over 60% in size
Target sequence (P51450 whole entry, looked up, the tested form may be a part): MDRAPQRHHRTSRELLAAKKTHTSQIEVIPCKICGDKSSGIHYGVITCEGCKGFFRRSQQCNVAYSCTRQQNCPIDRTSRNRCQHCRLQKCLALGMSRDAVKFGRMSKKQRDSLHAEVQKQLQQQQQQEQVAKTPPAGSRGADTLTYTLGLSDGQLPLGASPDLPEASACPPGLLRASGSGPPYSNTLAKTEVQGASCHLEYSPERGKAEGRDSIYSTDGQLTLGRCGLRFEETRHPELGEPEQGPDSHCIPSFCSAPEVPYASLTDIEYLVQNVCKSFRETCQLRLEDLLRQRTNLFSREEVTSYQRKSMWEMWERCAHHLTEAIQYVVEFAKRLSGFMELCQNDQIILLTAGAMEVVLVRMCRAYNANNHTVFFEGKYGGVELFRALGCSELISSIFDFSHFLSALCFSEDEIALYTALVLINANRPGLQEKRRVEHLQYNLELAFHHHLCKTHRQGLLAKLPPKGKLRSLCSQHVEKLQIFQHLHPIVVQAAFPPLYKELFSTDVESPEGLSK
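In this cell-based reporter format, copper sulfate (700 uM final) drives Gal4–ROR gamma fusion expression from a metallothionein promoter in Drosophila Schneider cells; compounds preincubated 1 hr, reporter read after 20 hr at ambient temperature.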
Mito fusion act = inhibitors of mitochondrial division or activators of mitochondrial fusion; S. cerevisiae fusion-defective mutant growth rescue, CellTiterGlo 48 h; Potency, µM (series often up to 46.1 µM), without a hit: at the top dose growth rescue (activation), most hits filed as activators; actives 0.23% (n = 320,000); AID 485298; also: % of control where 0% means no effect; nearly all actives have a fitted effect of over 45% in size
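Growth-rescue viability read-out: after 48 h at the non-permissive 37C in glycerol/ethanol YPEG, yeast mitochondrial fusion mutants are measured by CellTiterGlo luminescence; compounds (23 nl pinned per well) restoring growth score as division inhibitors or fusion activators.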
The depositor's hits bear a star; ? = inconclusive; . = no result shown; [ ] = remark or other dose. Hits are enriched below; roughly 5.5% of the tested compounds scored in any of these assays. Unless noted, calls follow the shape of the dose curve; as a rule, active = well fitted curve in the direction sought with a large enough effect; inconclusive = small, poorly fitted or top-dose-only effect, or another doubt; inactive = no such curve, though single readings can be large; an effect the other way counts as inactive or inconclusive. Potency is read from the fitted curve at half-maximal effect.

SMILES	Chronic BCR inh	a7 integrin act	Gal4-VP16 FLuc	uPA generation	RORg inh	Mito fusion act
CCCCCC(=O)Nc1ccc2ccccc2c1	?	30%	18%	0%	-6%	-1%
COc1ccc(-c2noc(CCCC(=O)NC3CCCC3)n2)cc1	8%	-49%	14µM*	-6%	4.5µM*	8%
Cc1oc(=O)c(NC(=O)c2ccccc2)cc1C(=O)c1ccccc1	?	-65%	13µM*	-14%	?	-4%
O=C(NCc1ccccn1)c1ccc2ccccc2n1	1%	7%	10µM*	-9%	3.5µM*	-1%
CCCCC[C@]12Cc3cc(OC)c(OC)cc3C(O1)c1c(cc(C)n(-c3ccccc3)c1=O)O2	9%[9.22 µM]	.	-1%[10 µM]	.	4%[10 µM]	-6%[9.22 µM]
CCN(CC)c1ccc(NC(=S)NC(=O)c2ccco2)cc1	6%	-40%	16µM*	5%	4µM*	4%
CN(/N=C/c1ccc(O)cc1O)c1ncc(C(F)(F)F)cc1Cl	?	-23%	-11%	?	7.9µM*	7%
O=C(NC(=S)N1CCN(C/C=C/c2ccccc2)CC1)c1ccc(F)cc1	?	-45%	0.63µM*	-16%	0.28µM*	-6%
Cc1ccc(-c2ccc(/C=N/NC(=O)c3ccccc3O)o2)cc1	?	.	0.16µM*	.	0.71µM*	-11%
Cc1cc(C)cc(C(=O)NC(=S)Nc2ccc3c(c2)OCCO3)c1	-18%	-32%	3.2µM*	-1%	?	12%
CCCCNC(=S)NNC(=O)CCn1nc(C)c(Br)c1C	?	3%	2.8µM*	.	0.63µM*	-4%
O=C(CSc1nc(=O)n(Cc2ccccn2)c2c1CCC2)Nc1cccc(Cl)c1	14%	.	.	.	.	.
Cc1nc(SCC(=O)NC(=O)NCc2ccco2)nc(C)c1C	6%	-12%	-3%	-1%	-3%	?
Cc1ccc(N2CN(CCC3=CCCCC3)CNC2=S)cc1	-20%	16%	6.3µM*	8%	0.56µM*	-4%
S=c1nccc(-c2ccc3c(c2)CCO3)[nH]1	?	-11%	6.3µM*	1%	3.2µM*	15%
CC1N(C(=O)N(C)C)CCN1S(=O)(=O)c1ccccc1 (centres undefined)	-1%	14%	-1%	-2%	-10%	1%
Fc1ccc(C2CC(c3cccs3)=NN2C(=S)Nc2ccccc2)cc1 (centres undefined)	4%	-14%	-11%	-8%	7.9µM*	?
O=C(Nc1ccccc1N1CCOCC1)c1cccc2c(Br)cccc12	-1%	-20%	7%	-17%	5%	3%
COc1cc2c(cc1NC(=S)NC(=O)c1c(OC)cccc1OC)oc1ccccc12	?	-13%	?	18%	3.5µM*	1%
O=C(N/N=C/c1ccccc1O)c1cccc2ccccc12	-8%	-43%	0.89µM*	?	1µM*	-4%
COc1cc(OC)c2c(-c3cccc(-c4cccc(C)c4)c3)cc(=O)oc2c1	?	9%	-6%	3.2µM*	2%	.
O=C(NC(=S)Nc1ccc(CN2CCOCC2)cc1)c1cccc([N+](=O)[O-])c1	-6%	-22%	?	-3%	?	5%
COc1ccccc1CN1CC2(CCN(C(=O)c3cc(C(F)(F)F)cc(C(F)(F)F)c3)CC2)C1	.	.	6%	.	-37%	.
COc1ccc(C(=O)NC(=S)N2CCN(c3ccccc3OC)CC2)cc1OC	-1%	2%	5µM*	-5%	2.8µM*	-1%
CC(C)CN(C(=O)c1cccs1)C1CCS(=O)(=O)C1 (centres undefined)	-2%	2%	.	2%	.	0%
SMILES	Chronic BCR inh	a7 integrin act	Gal4-VP16 FLuc	uPA generation	RORg inh	Mito fusion act
CC(C)Cn1c(C(C)C)nc([N+](=O)[O-])c1S(=O)(=O)c1ccc(F)cc1	?	-65%	?	.	11µM*	1%
CCCNC(=O)c1nnsc1S(=O)c1ccc(Cl)cc1 (centres undefined)	?	-75%	4µM*	-17%	1.1µM*	-2%
CCC(=O)N1CCc2cc(CNC(=O)c3ccccc3C)ccc21	5%	.	.	.	.	.
Cc1ccc(NC(=O)CSC(N)=O)cc1Cl	?	32%	?	5%	-3%	?
CCCC[C@H](O)c1ccccc1	.	.	4%	.	-24%	.
FC(F)(F)c1ccccc1/C=N/n1c(C2CCCCC2)n[nH]c1=S	0%	-17%	?	?	7.9µM*	-36%
CCOC(=O)c1ccc(NC(=O)c2ccc(OC(C)C)c(OC)c2)cc1	?	-24%	-13%	5%	-3%	4%
COc1cccc(NC(=S)N(CCCN2CCC(C)CC2)Cc2cccs2)c1	0%	-6%	18%	-4%	-23%	1%
Oc1ccccc1-c1cc(-c2ccc3c(c2)OCCO3)n[nH]1	?	0%	?	-9%	3.2µM*	13%
CCOC(=O)c1sc(Nc2ccc(OCC)cc2)nc1C	-3%	?	-12%	17%	-23%	-3%
Cc1[nH]n(-c2ccccc2)c(=O)c1/C=N/N(c1ccccc1)c1ccccc1	17%	1%	?	4%	5.6µM*	14%
O=[N+]([O-])c1ccc(N2CCN(C(=S)c3cccc([N+](=O)[O-])c3)CC2)cc1	?	-13%	-7%	2%	4%	6%
C/C(=C\C(=S)Nc1ccccc1)Nc1ccc2ccccc2c1	?	10%	3.5µM*	-2%	5.6µM*	1%
CSCc1cc(N(C)C)nc(SCc2ccc(Cl)c(Cl)c2)n1	15%	-24%	?	5%	11µM*	-12%
NC(N)=NCCC[C@H](NC(=O)c1ccccc1)C(=O)Nc1ccc([N+](=O)[O-])cc1	.	.	2%	.	4%	.
CCCCCCCCC1OC1CCCCCCCC(=O)O (centres undefined)	.	.	-6%	.	18%	.
O=C(O)c1ccc(NC2=C/C(=N/S(=O)(=O)c3cccs3)c3ccccc3C2=O)cc1	.	-29%	.	.	.	.
COc1cccc(C(=O)NC(=S)N2c3ccccc3CC2C)c1OC (centres undefined)	?	0%	14µM*	3%	4µM*	0%
CCC(=O)N1CCc2cc(Br)cc(S(=O)(=O)CCC(=O)N(C)c3cccc(C)c3)c21	-2%	.	.	.	.	-1%
O=S(=O)(/C=C/c1ccccc1)Nc1cccc(S(=O)(=O)NC2=NCCC2)c1	-6%	-5%	10%	-2%	-1%	-5%
O=C(NCc1cccnc1)/C(=C/c1ccc(-c2cccc(Cl)c2)o1)S(=O)(=O)c1ccccc1	?	-28%	?	-8%	11µM*	-12%
O=C(N/N=C/c1cccs1)c1ccc2ccccc2c1	?	3%	5.6µM*	-10%	4µM*	-7%

Screening data: PubChem, National Center for Advancing Translational Sciences (NCATS)
